SW480 rerep = DNA re-replication induction in SW480 cells | Potency, µM (top dose mostly 46.1 µM), for inactives: at the highest dose re-replication activation, usual class: activators | 1.8% of 340,000 active | AID 624297 | SW480 DNA re-replication, Hoechst DNA content imaging, 48 h; note: potency is the fitted concentration of half-maximal effect; % of control where 0% means no effect; nearly all actives have a fitted effect of over 55% in size
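First, 250 cells per well were seeded. Next, compound or vehicle (23 nL) was pinned in, plates sat 48 hr at 37 C. Finally Hoechst was added for 40 min before fluorescence scanning.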
KB-V1 cytotox = KB-V1 MDR subline cytotoxicity; Potency, µM (highest dose often 46.1 µM), actives largely listed as cytotoxic; 3.4% of 400,000 active; KB-V1 MDR cells viability, CellTiter-Glo, 72 h; note: potency is the fitted concentration of half-maximal effect; % is set by controls: 0 for no effect and ±100 for the full control effect; nearly all actives have a fitted effect of over 60% in size
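Compound-treated KB-V1 multidrug-resistant cells, 72 h, 37 degrees C; viability by CellTiter-Glo. Fitted qHTS curves give the values.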
KB-3-1 tox = kills parental KB-3-1 adenocarcinoma cells | AID 1347075 | 1.4% of 400,000 active | Potency, µM (doses to about 46.1 µM), actives largely listed as cytotoxic | KB-3-1 viability, CellTiter-Glo ATP luminescence, 72 h; note: potency is the fitted concentration of half-maximal effect; % is set by controls: 0 for no effect and ±100 for the full control effect; nearly all actives have a fitted effect of over 60% in size
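Multi-concentration cytotoxicity screen in KB-3-1 cells grown in DMEM lacking phenol red with 10% FBS. After 72 h at 37 °C with compound, ATP-dependent luminescence was recorded.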
IL1B secr inh = blocks inflammasome-driven IL-1 beta release. THP-1 LPS/ATP IL-1B secretion, AlphaLISA, 16 h; active compounds read low. activity change, % at 57.5 µM. 4.7% of 360,000 active; in the data active = activity change below about -50%; inconclusive = mostly about -30% to -49%; note: % is set by controls: 0 for no effect and ±100 for the full control effect
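Secreted IL-1B measured by AlphaLISA bead assay after 16 h compound exposure of THP-1 cells; compounds (final up to 57.5 uM) added 1 h before LPS (250 ng/mL) and ATP (1.25 mM) stimulation; lower signal means less secretion.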
MCF10A rerep = DNA re-replication induction in MCF 10a cells; MCF 10A DNA re-replication, Hoechst nuclear intensity, 48 h; Potency, µM (top dose mostly 46.1 µM), for the others: at the top dose activity, positive = re-replication, most hits filed as activators; 2.9% of 350,000 active; note: potency is the fitted concentration of half-maximal effect; % of control where 0% means no effect; nearly all actives have a fitted effect of over 50% in size
* hit, by the source's call; [ ] = another dose, or the depositor's remark. Rows were chosen to be rich in hits. Some 9.9% of all compounds tested hit in one or more screens of this group. Unless noted, calls come from the whole dose curve; as a rule, active = well fitted curve in the direction sought with a large enough effect; inconclusive = small, poorly fitted or top-dose-only effect, or another doubt; inactive = no such curve, though single readings can be large; an effect the other way counts as inactive or inconclusive.

Results for COc1ccc(OC(C)C(=O)NCc2nc(-c3ccc(Cl)cc3)no2)cc1 (stereo not drawn) ?
KB-V1 cytotox: inconclusive; KB-3-1 tox: inactive

How did CCN(CC)c1ccc(/C=C(\C#N)C(=O)c2ccc(Br)cc2)cc1 do in these assays?
SW480 rerep: inconclusive; KB-V1 cytotox: inactive; KB-3-1 tox: inactive; IL1B secr inh: inconclusive; MCF10A rerep: 13µM*

What do the screens show for `Cc1cc(C)c(NC2=CC(=O)CC(C)(C)C2)c(C#N)c1`?
SW480 rerep: 0.9%; KB-V1 cytotox: 23.1µM*; KB-3-1 tox: inactive; IL1B secr inh: 28.2; MCF10A rerep: 1.2%

Results for CCOC(=O)c1c(C)[nH]c(C)c1S(=O)(=O)NCCc1ccco1 ?
SW480 rerep: -0.7%; KB-V1 cytotox: inactive; KB-3-1 tox: inactive; IL1B secr inh: inconclusive; MCF10A rerep: 8.8%

How did COc1ccc(-c2csc(C(O)c3ccc(F)c(OC)c3)n2)cn1 (stereo not drawn) do in these assays?
KB-V1 cytotox: inactive; KB-3-1 tox: inactive; IL1B secr inh: -15.6

Results for CCOC(=O)C1(Cc2ccccc2)CCN(Cc2ccc(C)s2)CC1 ?
SW480 rerep: 0.2%; KB-V1 cytotox: inconclusive; KB-3-1 tox: inactive; IL1B secr inh: -25.8; MCF10A rerep: inconclusive

What do the screens show for `COC(=O)C1=CN(c2cccc(OCc3ccccc3)c2)C(N)=C(C#N)C1c1cccc(F)c1` (stereo not drawn)?
KB-V1 cytotox: inconclusive; KB-3-1 tox: inactive; IL1B secr inh: -4.8

Results for CCCc1[nH]nc2c1C(c1cc(OC)cc(OC)c1)C(C#N)=C(N)O2 (stereo not drawn) ?
SW480 rerep: -0.1%; KB-V1 cytotox: inactive; KB-3-1 tox: inactive; IL1B secr inh: inconclusive; MCF10A rerep: -2.6%

What do the screens show for `CCc1cc2c(SCC(=O)NC3CCCC3)ncnc2s1`?
KB-V1 cytotox: inactive; KB-3-1 tox: inactive; IL1B secr inh: 9.4

What do the screens show for `COc1ccc(C)cc1NC(=O)c1ccccc1NS(=O)(=O)c1ccc(Cl)s1`?
SW480 rerep: -19.9%; KB-V1 cytotox: 3.26µM*; KB-3-1 tox: 5.17µM*; IL1B secr inh: inconclusive; MCF10A rerep: 20.6µM*

What do the screens show for `COc1cc(/C=C(\C#N)c2nc3ccccc3[nH]2)cc(Cl)c1OCc1ccccc1Cl`?
KB-V1 cytotox: inactive; KB-3-1 tox: inactive

Results for Cc1ccc(CNC(=O)C2CC(c3cc(C(F)(F)F)cc(C(F)(F)F)c3)=NO2)o1 (stereo not drawn) ?
SW480 rerep: inconclusive; KB-V1 cytotox: inactive; KB-3-1 tox: inactive; IL1B secr inh: 30.5; MCF10A rerep: 9.2µM*

What do the screens show for `COc1ccc(N2CCN(C(=O)c3cc(N4C(=O)C5C6CCC(C6)C5C4=O)ccc3Cl)CC2)cc1` (stereo not drawn)?
SW480 rerep: -74.9%; KB-V1 cytotox: 4.61µM*; KB-3-1 tox: inconclusive; IL1B secr inh: 11.5; MCF10A rerep: -51.6%

How did Cc1cc2ccccn2c1C(=O)c1ccc([N+](=O)[O-])cc1[N+](=O)[O-] do in these assays?
SW480 rerep: -1.1%; KB-V1 cytotox: inactive; KB-3-1 tox: inactive; IL1B secr inh: -13.6; MCF10A rerep: -11.0%

Results for COc1cc2oc(=O)c(CC(=O)N3CCCCC3)c(C)c2cc1OC ?
KB-V1 cytotox: inactive; KB-3-1 tox: inactive

How did CCCCC(CC)CNC(=O)c1ccc2c(=O)n(CCOC)c(=O)[nH]c2c1 (stereo not drawn) do in these assays?
KB-V1 cytotox: inactive; KB-3-1 tox: inactive

How did Cc1ccc2c(c1)N(C(=O)NC1CCCCC1)C(C)(C)CC2C (stereo not drawn) do in these assays?
SW480 rerep: inconclusive; KB-V1 cytotox: inactive; KB-3-1 tox: inactive; IL1B secr inh: 13.8; MCF10A rerep: 9.2µM*

What do the screens show for `O=C(Nc1cccc(S(=O)(=O)c2cccc(NC(=O)C3CC3)c2)c1)C1CC1`?
SW480 rerep: 0.8%; KB-V1 cytotox: inconclusive; KB-3-1 tox: inconclusive; IL1B secr inh: -73.9*; MCF10A rerep: -1.1%

How did Cc1ccccc1NC(=O)OCc1cccnc1Oc1ccc(Cl)cc1 do in these assays?
SW480 rerep: 3.9%; KB-V1 cytotox: inactive; KB-3-1 tox: inactive; IL1B secr inh: -79.4*; MCF10A rerep: inconclusive

How did CCCn1c(=O)c(C(=O)NCc2cccnc2)c(O)c2ccccc21 do in these assays?
SW480 rerep: inconclusive; KB-V1 cytotox: 10.3µM*; KB-3-1 tox: inactive; IL1B secr inh: 94.2; MCF10A rerep: 20.5%

Results for CCCOC(=O)c1ccc2c(c1)C(=O)N(c1ccccc1)C2=O ?
SW480 rerep: 16.4µM*; KB-V1 cytotox: inactive; KB-3-1 tox: inactive; IL1B secr inh: -12.6; MCF10A rerep: inconclusive

What do the screens show for `O=C(NC1CCCc2ccccc21)c1cccc(F)c1` (stereo not drawn)?
SW480 rerep: -0.5%[1.84 µM]; KB-V1 cytotox: inactive; KB-3-1 tox: inactive; IL1B secr inh: 9.7; MCF10A rerep: -3.3%

How did COc1cc(/C=C/C(=O)OCC(=O)NCCc2ccc(F)cc2)ccc1OC(F)F do in these assays?
SW480 rerep: -7.6%; IL1B secr inh: 1.1; MCF10A rerep: -5.5%

What do the screens show for `CC1CCN(C2=NC(=O)/C(=C/c3cccc(O)c3)S2)CC1`?
SW480 rerep: -6.3%; KB-V1 cytotox: inactive; KB-3-1 tox: inactive; IL1B secr inh: -75.2*; MCF10A rerep: 1.9%

Results for N#Cc1c(Oc2ccc3ccccc3c2)sc(C(=O)c2ccccc2)c1N ?
SW480 rerep: 11.6%; KB-V1 cytotox: inactive; KB-3-1 tox: inconclusive; IL1B secr inh: -107.0*; MCF10A rerep: inconclusive

How did Cc1nn(C)c(C)c1S(=O)(=O)N(CC(=O)N1CCc2ccccc2C1)c1ccc(C(C)C)cc1 do in these assays?
SW480 rerep: -16.9%; KB-V1 cytotox: inconclusive; KB-3-1 tox: inconclusive; IL1B secr inh: -11.8; MCF10A rerep: 17.4%

What do the screens show for `O=C(CCC1CCCCC1)NCCS(=O)(=O)N1CCN(c2ccccc2)CC1`?
SW480 rerep: 1.4%; KB-V1 cytotox: inconclusive; KB-3-1 tox: inactive; IL1B secr inh: -0.4; MCF10A rerep: 1.7%

Results for CC(C)OC(=O)c1cc2c(ccn2C)n1CC(=O)N(Cc1ccccc1)c1ccc(F)cc1 ?
SW480 rerep: inconclusive; KB-V1 cytotox: inactive; KB-3-1 tox: inactive; IL1B secr inh: 0.0; MCF10A rerep: 6.51µM*

Results for CC(=O)c1sc(Nc2nc3cc4c(cc3s2)OCO4)nc1C ?
SW480 rerep: 20.6µM*; KB-V1 cytotox: inconclusive; KB-3-1 tox: inactive; IL1B secr inh: 35.7; MCF10A rerep: 18.4µM*

How did CC(=O)Nc1ccc(NC(=O)C2(C)Cc3c(-c4ccc5c(c4)OCO5)ccnc3O2)cc1 (stereo not drawn) do in these assays?
KB-V1 cytotox: inactive; KB-3-1 tox: inactive; IL1B secr inh: 0.0

How did COc1ccc(NC(=O)c2ccco2)cc1NC(=O)c1cccc(C)c1OC do in these assays?
KB-V1 cytotox: inconclusive; KB-3-1 tox: inactive

What do the screens show for `O=C(N/N=C/C(Cl)=C/c1ccc([N+](=O)[O-])cc1)C(=O)Nc1ccccc1C(=O)O`?
SW480 rerep: 25.2%; KB-V1 cytotox: 2.06µM*; KB-3-1 tox: 7.31µM*; IL1B secr inh: 1.2; MCF10A rerep: 4.7%

Screening results (PubChem)
